# Screening results from PubChem BioAssay.
# Shh pathway inh: blocks Sonic Hedgehog signaling; AID 2313; actives 2.1% (n = 22,000); inhibition, % (concentration not given with the values); Shh-LIGHT2 Gli-luciferase reporter, 30 h;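 active = mean inhibition across valid replicates above about 65%, limit read from the data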;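 note: pathway switched on by Shh-conditioned medium diluted 1 in 25 in low serum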
# NOMO-1 viab: STK33 inhibitor candidate reducing NOMO-1 cell viability | AID 2330 | actives 7.5% (n = 37,000) | inhibition, % (no concentration beside the values) | NOMO-1 AML viability, CellTiter-Glo luminescence, 72 h; in the data active = inhibition above about 80%
# MITF inh: blocks MITF activity; TRPM1 promoter luciferase, luminescence, 24 h; inhibition, % (concentration not given with the values); actives 0.28% (n = 37,000); AID 2240; in the data active = inhibition above about 85%;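 note: human melanocyte line stably carrying TRPM1 promoter luciferase reporter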
# Numbers stand for hits; n = inactive; u = inconclusive; x = no result given. Sampled rows, rich in hits. Any-hit rate of the full collection: about 7.8%.
SMILES,Shh pathway inh,NOMO-1 viab,MITF inh
COC(=O)c1cc(N2C(=O)C3C4C=CC(C)(O4)C3C2=O)ccc1Cl (stereo unspecified),n,113,n
COc1ccc2c(c1OC)C(=O)N1c3ccccc3N=C(c3ccc(Br)cc3)CC21 (stereo unspecified),n,n,n
COc1ccc2cc1/C=C\NC(=O)C(Cc1ccccc1)NC(=O)C1C(CCN1C(=O)C(NC(=O)C(C)N(C)C)C(C)C)O2 (stereo unspecified),n,n,n
COc1ccc(OC)c(NC(=O)Cn2cnc3sc(C)c(-c4ccc(Cl)cc4)c3c2=O)c1,x,n,n
COc1cc(-c2oc3cc(O)cc(O)c3c(=O)c2O[C@@H]2O[C@H](CO)[C@@H](O)[C@H](O)[C@H]2O)ccc1O[C@@H]1O[C@H](CO)[C@@H](O)[C@H](O)[C@H]1O,n,n,n
CN(C)S(=O)(=O)c1ccc(C(=O)Nc2nc3c(s2)CCc2ccccc2-3)cc1,x,113,n
O=S(=O)(CCSc1nccc(-c2ccc(Cl)cc2)n1)c1ccc(Cl)cc1,n,n,n
C[C@H](CO)N1C[C@H](C)[C@H](CN(C)Cc2ccc(Oc3ccccc3)cc2)Oc2ccc(NC(=O)Nc3ccc(C(F)(F)F)cc3)cc2C1=O,x,113.9,n
COc1ccc(NC(=O)Nc2cccc3c2O[C@@H](CN(C)Cc2ccc4c(c2)OCO4)[C@@H](C)CN([C@H](C)CO)C3=O)cc1,n,89.2,n
COc1cccc(C2C(C(=O)c3ccco3)C(=O)C(=O)N2CCN(C)C)c1OC (stereo unspecified),x,n,n
C[C@@H]1CCCCO[C@H](CN(C)C(=O)Nc2ccc(C(F)(F)F)cc2)[C@@H](C)CN([C@H](C)CO)C(=O)c2cc(NS(=O)(=O)c3cccs3)ccc2O1,x,n,n
c1ccc(CN2CCOCCN(Cc3ccccc3)CCOCC2)cc1,x,87,n
COC(=O)c1cccc(N=C(N)N=C(N)N)c1,x,n,n
COC(=O)c1c(NC(=O)C(C)Oc2ccc(F)cc2)sc(C(C)=O)c1C (stereo unspecified),x,u,n
COc1ccc(CN(C)C[C@H]2Oc3c(NC(=O)Nc4ccc(F)cc4)cccc3C(=O)N([C@@H](C)CO)C[C@@H]2C)cc1,n,n,n
Cc1ccc(Cl)cc1N(CC(=O)Nc1ccc(I)cc1)S(C)(=O)=O,x,n,n
Cc1cccc(CSc2nnc(NC(=O)c3oc4ccc(F)cc4c3C)s2)c1,x,n,n
CS(=O)(=O)N(CC(=O)Nc1ccc2c(c1)OCCO2)c1cccc(F)c1,x,n,n
Cc1ccc(-c2noc(CN(C(C)C)S(=O)(=O)c3ccccc3)n2)cc1,x,n,n
Cc1ccc(S(=O)(=O)Nc2ccc3c(c2)CC(=O)N([C@@H](C)CO)C[C@@H](C)[C@@H](CN(C)Cc2ccc(-c4ccccc4)cc2)O3)cc1,n,124,n
CNC(=O)[C@H]1O[C@@H](n2cnc3c(NCc4cccc(I)c4)ncnc32)C(O)[C@H]1O (stereo partly specified),n,n,n
CCn1c(SCC(=O)c2ccc(OC)cc2)nnc1-c1ccc(C)cc1,x,n,n
C[C@@H]1CN([C@H](C)CO)C(=O)Cc2cc(NC(=O)CCCCCC(=O)Nc3ccccc3N)ccc2O[C@@H]1CN(C)C(=O)Nc1ccc(C(F)(F)F)cc1,x,n,n
O=[N+]([O-])c1ccc(OCc2nc(-c3ccccn3)no2)cc1,x,n,n
COc1ccc(NC(=O)CSc2ncnc3sc(-c4ccccc4)cc23)cc1Cl,x,n,n
SMILES,Shh pathway inh,NOMO-1 viab,MITF inh
O=C(ON1C(=O)c2ccccc2C1=O)c1ccco1,x,115.3,n
CC1(C)CCC[C@]2(C)C1CC=C(CO)[C@H]2CC/C(=C/CO)CO (stereo partly specified),n,x,x
CCOc1ccc(C)cc1S(=O)(=O)n1nnc2ccccc21,x,n,n
CC(Oc1ccccc1F)C(=O)Nc1ccccc1[N+](=O)[O-] (stereo unspecified),x,n,n
C[C@@H]1CN([C@H](C)CO)C(=O)Cc2cc(NC(=O)Nc3ccccc3)ccc2O[C@H]1CN(C)Cc1ccc(-c2ccccc2)cc1,n,n,n
C[C@@H]1CN([C@@H](C)CO)C(=O)c2cc(NC(=O)Nc3ccc(F)cc3)ccc2O[C@@H]1CN(C)Cc1ccc(Oc2ccccc2)cc1,n,117,n
